# In all, about 310,000 compounds went through this assay and about 14,000 (4.5%) showed an effect of 50% or more. Effects have a minus sign here. The entries come from a sample that favours strong results as a whole.
# Target: human ether-à-go-go-related gene (hERG) potassium channel (human, UniProt Q12809)
# Experiment: primary screen, population patch clamp on CHO cells stably expressing hERG; higher = less effect of the substance
# Experimental: Briefly, Chinese hamster ovary (CHO) cells stably expressing the hERG channel were dislodged from tissue culture flasks and dispensed into PPC plates. […] During the recording, background leak currents were estimated by a 100 ms step to -80 mV from an initial holding potential of -70 mV and subtracted from the subsequent current measurement. The campaign was conducted in two phases using slight differences in recording protocol. In the first phase, the initial voltage pulse used a 100 ms step to -30 mV from a holding potential of -70 mV, a 2 s conditioning step to +25 mV, and a 2 s test step to -30 mV. During the second phase of the screen, the potential during the conditioning step was raised to +45 mV. In both phases of the campaign, a secondary voltage pulse was applied using the same parameters as the second phase initial pulse. The initial and secondary pulses were applied in the absence of compound, and upon application of 1 μM and 10 μM test concentrations. […]
# 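Further: peak tail current of the secondary pulse compared with the same well before compound.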
# human ether-à-go-go-related gene (hERG) potassium channel, sequence (Q12809 whole entry, looked up): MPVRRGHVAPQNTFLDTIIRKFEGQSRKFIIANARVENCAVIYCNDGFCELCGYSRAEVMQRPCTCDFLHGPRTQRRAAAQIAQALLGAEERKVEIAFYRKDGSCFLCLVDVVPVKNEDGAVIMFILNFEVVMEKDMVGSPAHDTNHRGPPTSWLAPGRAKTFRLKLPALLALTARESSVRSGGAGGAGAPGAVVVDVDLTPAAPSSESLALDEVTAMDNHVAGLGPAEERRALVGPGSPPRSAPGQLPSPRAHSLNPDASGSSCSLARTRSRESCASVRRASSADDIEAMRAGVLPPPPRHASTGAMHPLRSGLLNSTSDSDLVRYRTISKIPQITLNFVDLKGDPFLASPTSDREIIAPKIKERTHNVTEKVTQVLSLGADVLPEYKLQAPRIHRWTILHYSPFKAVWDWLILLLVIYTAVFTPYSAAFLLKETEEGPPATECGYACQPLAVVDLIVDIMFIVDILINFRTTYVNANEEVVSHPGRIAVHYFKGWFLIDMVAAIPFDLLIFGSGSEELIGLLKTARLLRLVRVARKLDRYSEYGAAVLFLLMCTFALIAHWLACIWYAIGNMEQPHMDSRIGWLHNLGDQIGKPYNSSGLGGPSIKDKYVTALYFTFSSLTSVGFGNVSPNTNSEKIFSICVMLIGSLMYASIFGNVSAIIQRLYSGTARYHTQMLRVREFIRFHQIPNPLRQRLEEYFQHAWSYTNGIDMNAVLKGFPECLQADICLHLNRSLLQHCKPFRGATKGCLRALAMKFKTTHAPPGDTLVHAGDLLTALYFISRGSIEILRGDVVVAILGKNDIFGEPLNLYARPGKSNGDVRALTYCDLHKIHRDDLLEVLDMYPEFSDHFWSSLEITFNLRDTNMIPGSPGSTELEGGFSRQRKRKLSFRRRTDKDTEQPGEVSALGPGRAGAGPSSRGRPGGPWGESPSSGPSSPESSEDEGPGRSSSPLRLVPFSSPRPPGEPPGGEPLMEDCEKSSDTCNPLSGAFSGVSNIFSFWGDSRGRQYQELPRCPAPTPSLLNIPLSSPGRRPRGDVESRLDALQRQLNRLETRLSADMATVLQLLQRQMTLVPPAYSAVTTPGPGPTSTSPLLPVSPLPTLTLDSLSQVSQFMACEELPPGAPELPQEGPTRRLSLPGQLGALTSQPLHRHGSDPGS
row,SMILES,"hERG current change (%, negative = inhibition) at 10uM"
1,c1cncc(-c2nc3ccccc3s2)c1,2.39%
2,CCC(C)(C)n1nnnc1CN1CCC(c2nc3ccc(C)cc3[nH]2)CC1,-48.3%
3,COC(=O)c1sc2ncn(-n3c(C)ccc3C)c(=O)c2c1C,19.7%
4,CN(C)c1cccc(C(=O)NCc2ccc(Cl)cc2)c1,-8.25%
5,COc1ccccc1N(CC(O)CN1CCOCC1)S(=O)(=O)c1ccccc1 (stereo not shown),12.7%
6,Cc1ccc(C)c2[nH]c(=O)c(C(c3nnnn3Cc3ccccc3)N3CCc4ccccc4C3)cc12 (stereo not shown),-9.12%
7,CNC(=O)C(=O)NCCN1CCN(C(=O)c2ccc([N+](=O)[O-])cc2)CC1,-39.6%
8,CC(=O)N1CCN(C2=NC(=O)/C(=C\c3cccs3)S2)CC1,-37.1%
9,OCC1(Cc2ccccc2)CCN(Cc2ccc(C(F)(F)F)cc2)CC1,-72.9%
10,NC(=O)c1ccc(NC(=O)CN2CCN(c3ccccc3)CC2)cc1,12.6%
11,CC(C)=CCN1CCN(Cc2cccn2-c2nccs2)CC1CCO (stereo not shown),-34.1%
12,CCCNC(=O)c1ccc(CN2CCOCC2)cc1,8.4%
13,Cc1nnc2c(SC(C)C)nc3ccccc3n12,-77.2%
14,O=C(O)c1cnn2c(C(F)F)cc(C3CC3)nc12,3.73%
15,COc1ccc(/C=N/NC(=O)C2CC2)c(OC)c1OC,12.9%
16,Cn1c(CN2CCCCC2)nc2cc(NC(=O)c3cccs3)ccc21,-31.2%
17,CCC(=O)Nc1ccc(NC(=S)NC(=O)c2cc3ccccc3o2)cc1,7.15%
18,COc1ccc(NC(=S)N(CCCN2CCCC2)Cc2cccn2Cc2ccc(Cl)cc2)cc1Cl,-6.98%
19,OCCC1CN(Cc2cccn2-c2nccs2)CCN1C1CCCCC1 (stereo not shown),-37.8%
20,CCOC(=O)N1CCN(S(=O)(=O)c2ccc(C(=O)N(CCN(C)C)c3nc4ccc(Cl)cc4s3)cc2)CC1.Cl,-28.5%
21,O=C(NC(=S)Nc1ccc(Br)cn1)c1cncc(Br)c1,11.3%

row,SMILES,"hERG current change (%, negative = inhibition) at 10uM"
1,CC(=O)c1cccc(NC(=O)c2ccco2)c1,7.09%
2,CCCCn1c(-c2csc(CCC)c2)n[nH]c1=S,14.8%
3,O=C(c1ccccc1F)N1CCN(c2ccc([N+](=O)[O-])c(NCC3CCCO3)c2)CC1 (stereo not shown),-80.8%
4,COc1ccc(CSc2nc(C)[nH]c2[N+](=O)[O-])cc1[N+](=O)[O-],4.63%
5,CC(C)c1nc(CN(C)C(=O)N[C@H](C(=O)N[C@@H](Cc2ccccc2)C[C@H](O)[C@H](Cc2ccccc2)NC(=O)OCc2cncs2)C(C)C)cs1,-24.5%
6,COc1cccc(NC(=O)CN(C)C(C)C(=O)Nc2ccc(S(=O)(=O)N3CCOCC3)cc2)c1 (stereo not shown),-15.1%
7,O=C(Nc1cccnc1)c1ccc(Cl)c(S(=O)(=O)N2CCCCC2)c1,-15.6%
8,COc1cccc(CCNCc2ccc(SC)cc2)c1.O=C(O)C(=O)O,-67.7%
9,Cc1[nH]c(C)c(S(=O)(=O)N2CCN(c3ccc(Cl)cc3)CC2)c1C(=O)N1CCCC1,-66.4%
10,C=CCn1c(SCC(=O)NC2CC2)nc2sc(CC)cc2c1=O,-54.6%
11,Cc1ccc(S(=O)(=O)N(CC(=O)N2CCCC2)C2CCCCC2)cc1,-37.7%
12,COc1ccc(OC)c(NC(=O)c2c3c(nc4ccccc24)CCC3)c1,-21.8%
13,COc1ccc(-c2cc(=O)n(-c3nc4ccccc4[nH]3)[nH]2)cc1,-53.1%
14,O=c1cc(CO)occ1OCc1c(F)cccc1Cl,9.21%
15,CN(Cc1ccc(F)cc1)C(=O)c1sccc1-c1ccccc1,0.217%
16,CCC(=O)Nc1cc(C(=O)O)ccc1Sc1ccc(C)cc1,4.85%
17,CCN1C(=O)CC(c2ccco2)Sc2ccccc21 (stereo not shown),-16.8%
18,CC(=O)Oc1ccc(/C=C(\NC(=O)c2ccco2)C(=O)NCc2ccccc2)cc1,-68.3%
19,COC(=O)c1ccccc1NC=C1C(=O)OC2(CCCCC2)OC1=O,-1.07%
20,CN(CC(=O)Nc1ccc(N2CCOCC2)cc1)CC(=O)Nc1ccc(N2CCOCC2)cc1,6.39%
21,Cc1cccc(NC(=O)[C@@H](NC(=O)[C@@H]2Cc3ccccc3CN2)C(C)C)c1,-62.4%

row,SMILES,"hERG current change (%, negative = inhibition) at 10uM"
1,COc1ccc(CC(=O)OCC(=O)Nc2ccc(OC(F)F)cc2)cc1OC,-19.7%
2,CCOc1ccccc1CN1CCN(Cc2csc(C(C)=O)c2)CC1CCO (stereo not shown),-44.5%
3,C/C(=N\NC(=O)c1nn(C)c(C)c1Br)c1cccc(NC(=O)c2ccoc2C)c1,-23.2%
4,Fc1cccc2sc(Nc3nc4cc5c(cc4s3)OCO5)nc12,20.3%
5,CN1CCN(C2=Cc3ccccc3Sc3cc(F)c(F)cc32)CC1.CS(=O)(=O)O,-22.5%
6,COC(=O)c1ccccc1NC(=O)C1CCCN(c2nnc(-n3cccc3)s2)C1 (stereo not shown),-53%
7,O=C(CSCc1ccccn1)Nc1ccccc1,1.85%
8,CCOC(=O)CCN(c1ccccc1)S(=O)(=O)c1ccc(-c2ccc(=O)[nH]n2)s1,-29.3%
9,COc1cc(CC(=O)N(C)CC(=O)Nc2cc(C)ccc2C)cc(OC)c1OC,11%
10,O=P(COCCO)(c1ccccc1)c1ccccc1,-4.96%
11,Cc1ccc(N(C(=O)CCC(=O)Nc2ccccn2)C(C(=O)NC(C)C)c2ccc(F)cc2)cc1 (stereo not shown),21.4%
12,O=[N+]([O-])c1ccc(Cc2nnc(-c3ccc(F)cc3)o2)cc1,-57.2%
13,Cc1nn(Cc2cccc(F)c2)c(C)c1NC(=O)c1c([N+](=O)[O-])c(C)nn1C,-9.72%
14,O=C(O)c1ccc2c(=O)n3cc(C(=O)c4ccccc4O)cc(Cl)c3nc2c1,1.38%
15,CCOC(=O)c1[nH]c2ccccc2c1NC(=S)Nc1cccc(C)c1C,-5.81%
16,Cc1ccc(C)c(CN2CCC(n3nccc3NC(=O)CCCc3ccccc3)CC2)c1,-54.8%
17,CN1C(=O)/C(=C/c2ccccc2OCc2cccc(F)c2)N(C)C1=S,6.02%
18,CCN(Cc1ccccc1)C(=O)COc1ccccc1,9.21%
19,CCOC(=O)c1[nH]c2ccc(OC)cc2c1NC(=O)CN1CCc2ccccc2C1,-12.4%

# Reference: paper PMC4336329 (PLoS ONE, 2015)
